Test results taken from PubChem BioAssay AID1159580 (chemical genetic matrix, 2015).
Hit rate of the full screen: of about 5,500 compounds, about 2,000 (36%) were called active. Another 18% or so got no clear call; they are omitted. No stated cut-off is given here; in the data, active means normalized growth mostly below about 0.91 (no sharp cut-off); inconclusive means no clear call, values can overlap the other calls; inactive means mostly above about 0.92. Some of the results follow.

Assay: chemical genetic growth profiling, strain panel (AID 1159580);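 further: tested at 20 µM; growth read once vehicle control cultures reached saturation at 30 °C; 1 = growth at the plate median or of vehicle wells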
Conditions: S. cerevisiae deletion strains, growth OD

Measured: normalized growth

COc1ccc(C(=O)CSC2=NCCc3ccccc32)cc1
inactive: locus YAR019C, strain CDC15, stronger effect = lower value 0.975 | locus YBL105C, strain PKC1, stronger effect = lower value 0.982 | locus YBR135W, strain CKS1, stronger effect = lower value 0.959 | locus YBR136W, strain MEC1, stronger effect = lower value 0.978 | locus YBR160W, strain CDC28, stronger effect = lower value 0.974 | locus YDL017W, strain CDC7, stronger effect = lower value 0.98 | locus YDL028C, strain MPS1, stronger effect = lower value 0.97 | locus YDL101C, strain DUN1, stronger effect = lower value 0.976 | locus YDL108W, strain KIN28, stronger effect = lower value 0.968 | locus YDL132W, strain cdc53, stronger effect = lower value 0.974 | locus YDL214C, strain PRR2, stronger effect = lower value 0.999 | locus YDR052C, strain DBF4, stronger effect = lower value 0.983 | locus YDR054C, strain cdc34, stronger effect = lower value 0.978 | locus YDR226W, strain ADK1, stronger effect = lower value 0.971 | locus YDR477W, strain SNF1, stronger effect = lower value 1 | locus YER123W, strain YCK3, stronger effect = lower value 1.02 | locus YER133W, strain GLC7, stronger effect = lower value 1.01 | locus YFL009W, strain cdc4, stronger effect = lower value 0.968 | locus YFL029C, strain CAK1, stronger effect = lower value 0.972 | locus YFR003C, strain YPI1, stronger effect = lower value 0.979 | locus YFR019W, strain FAB1, stronger effect = lower value 1.04 | locus YFR028C, strain CDC14, stronger effect = lower value 0.982 | locus YGR040W, strain KSS1, stronger effect = lower value 1 | locus YGR052W, strain FMP48, stronger effect = lower value 1.13 | locus YGR092W, strain DBF2, stronger effect = lower value 0.984 | locus YHR030C, strain SLT2, stronger effect = lower value 1.01 | locus YHR079C, strain IRE1, stronger effect = lower value 1 | locus YHR082C, strain KSP1, stronger effect = lower value 1.04 | locus YHR205W, strain SCH9, stronger effect = lower value 0.938 | locus YIL147C, strain SLN1, stronger effect = lower value 0.971 | locus YJL095W, strain BCK1, stronger effect = lower value 0.969 | locus YJL128C, strain PBS2, stronger effect = lower value 0.951 | locus YJL157C, strain FAR1, stronger effect = lower value 0.995 | locus YJR016C, strain ILV3, stronger effect = lower value 0.972 | locus YJR066W, strain TOR1 (second series), stronger effect = lower value 1 | locus YJR066W, strain TOR1, stronger effect = lower value 0.985 | locus YKL048C, strain ELM1, stronger effect = lower value 1.03 | locus YKL067W, strain YNK1, stronger effect = lower value 0.997 | locus YKL101W, strain HSL1, stronger effect = lower value 0.98 | locus YKL193C, strain SDS22, stronger effect = lower value 0.966 | locus YKL203C, strain TOR2, stronger effect = lower value 1.05 | locus YLR113W, strain HOG1, stronger effect = lower value 0.99 | locus YLR133W, strain CKI1, stronger effect = lower value 1.01 | locus YLR403W, strain SFP1, stronger effect = lower value 1.01 | locus YML070W, strain DAK1, stronger effect = lower value 1 | locus YMR001C, strain CDC5, stronger effect = lower value 0.962 | locus YMR205C, strain PFK2 (second series), stronger effect = lower value 0.998 | locus YMR277W, strain FCP1, stronger effect = lower value 0.968 | locus YNL006W, strain LST8, stronger effect = lower value 0.969 | locus YNL020C, strain ARK1, stronger effect = lower value 1.02 | locus YNL161W, strain CBK1, stronger effect = lower value 0.964 | locus YNL183C, strain NPR1, stronger effect = lower value 0.977 | locus YNL207W, strain RIO2, stronger effect = lower value 0.977 | locus YNL222W, strain SSU72, stronger effect = lower value 0.976 | locus YNL307C, strain MCK1 (second series), stronger effect = lower value 1.02 | locus YOL078W, strain AVO1, stronger effect = lower value 0.966 | locus YOL136C, strain PFK27, stronger effect = lower value 1.02 | locus YOR061W, strain CKA2, stronger effect = lower value 0.967 | locus YOR119C, strain RIO1, stronger effect = lower value 1.07 | locus YOR231W, strain MKK1, stronger effect = lower value 0.966 | locus YOR329C, strain SCD5, stronger effect = lower value 0.982 | locus YPL031C, strain PHO85, stronger effect = lower value 0.997 | locus YPL153C, strain RAD53, stronger effect = lower value 1 | locus YPL204W, strain HRR25, stronger effect = lower value 1.02 | locus YPL209C, strain IPL1, stronger effect = lower value 0.973 | locus YPL256C, strain CLN2, stronger effect = lower value 1.07 | locus YPR025C, strain CCL1, stronger effect = lower value 0.97 | locus YPR106W, strain ISR1, stronger effect = lower value 0.986 | locus YPR111W, strain DBF20, stronger effect = lower value 0.97 | strain NNK1, stronger effect = lower value 0.995 | strain TSCII, stronger effect = lower value 0.964
